Screens (PubChem BioAssay)
ELG1 genotoxic: genotoxicity induction in ELG1-luciferase HEK293T cells; HEK293T ELG1-luciferase reporter, luminescence, 16 h; Potency, µM (titrated, usually from 46 µM), for inactives: at the highest dose activity change, positive = activation, usual class: activators; 1.3% of 330,000 active; note: % of control where 0% means no effect; nearly all actives have a fitted effect of over 60% in size
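Screening used a luciferase reporter fused to human ELG1 in HEK293T cells. Luminescence was read on a CCD plate imager after 16 hr exposure and 30 min ONE-Glo incubation.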
NPC1 promoter act: activates the NPC1 promoter; Huh7 NPC1 promoter luciferase reporter, 24 h; Potency, µM (top dose mostly 9.22 µM), inactives show top-dose activation, most hits filed as activators; 2.4% of 320,000 active; AID 485313; note: % of control where 0% means no effect; nearly all actives have a fitted effect of over 60% in size
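Huh7 reporter cells (NPC1 promoter driving luciferase) are dosed with compound for 24 h at 37 °C, 5% CO2; luciferase detection reagent is then added and luminescence measured after 10 min at ambient temperature.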
FLuc modulator: firefly luciferase modulation, counter-screen for miR-21 project; P08659; purified FLuc, Km substrates, luminescence inhibition; Potency, µM (highest dose often 57.5 µM), inactives show at the top dose activity change, negative = inhibition, actives largely listed as inhibitors; 6.9% of 360,000 active;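 note: plate controls were vehicle for no effect and reference inhibitor for full effect; nearly all actives have a fitted effect of over 55% in size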
Target sequence (P08659 whole entry, looked up): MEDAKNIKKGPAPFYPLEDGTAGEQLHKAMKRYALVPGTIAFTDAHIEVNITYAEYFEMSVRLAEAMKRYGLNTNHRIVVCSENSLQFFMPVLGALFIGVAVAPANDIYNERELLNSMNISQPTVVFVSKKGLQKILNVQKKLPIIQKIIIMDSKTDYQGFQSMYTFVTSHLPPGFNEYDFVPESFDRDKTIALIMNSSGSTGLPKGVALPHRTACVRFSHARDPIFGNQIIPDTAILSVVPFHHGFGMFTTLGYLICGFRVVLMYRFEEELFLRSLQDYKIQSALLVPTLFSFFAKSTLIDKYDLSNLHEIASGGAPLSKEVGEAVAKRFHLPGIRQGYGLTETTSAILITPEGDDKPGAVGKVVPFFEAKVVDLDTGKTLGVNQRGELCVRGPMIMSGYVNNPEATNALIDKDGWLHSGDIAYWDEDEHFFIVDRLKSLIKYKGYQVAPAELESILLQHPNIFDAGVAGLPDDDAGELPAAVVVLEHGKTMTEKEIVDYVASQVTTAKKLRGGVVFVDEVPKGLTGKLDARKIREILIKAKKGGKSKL
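Purified P. pyralis luciferase (10nM final) with 10uM D-luciferin and 10uM ATP (Km levels) in 50mM Tris acetate pH 7.5, 10mM Mg acetate, 0.01% Tween-20, 0.05% BSA; qHTS 6-point titration, ~60 µM downward; luminescence read.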
SMN2 splice up: increases expression of the SMN2 splice variant. HEK293 SMN2-luciferase splicing reporter, luminescence, 30-36 h. Potency, µM (titrated, usually from 46.1 µM), without a hit: top-dose activity change, positive = activation, hits mostly activators. 2.8% of 210,000 active; note: % of control where 0% means no effect; nearly all actives have a fitted effect of over 55% in size
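qHTS luciferase splicing reporter: luminescence rises when SMN2 exon 7 is included in transfected HEK293 cells. Compound exposure lasted 30-36 h at 37C, with 4.5 mM final sodium butyrate as control, followed by a ONE-Glo read.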
Rab9 promoter act: activates the Rab9 promoter. 2.8% of 320,000 active. Huh7 Rab9 promoter-luciferase reporter, luminescence, 24 h. Potency, µM (series often up to 9.22 µM), for inactives: at the top dose activation, negative = inhibition, hits mostly activators; note: % of control where 0% means no effect; nearly all actives have a fitted effect of over 60% in size
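Huh7 cells stably carrying Rab9 promoter–luciferase reporter, plated 1500 cells/well, compound added after 2 h and incubated 24 h at 37 °C; luciferase luminescence then read after 10 min with detection reagent.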
* marks the source's active call; other numbers are inactive results; ? = inconclusive; · = not tested or not shown; ! = not active in a repeat; [ ] = remark or other dose. This is a sample that favours compounds with a hit; in the whole collection about 7.5% have one here. Calls come from the whole dose curve; as a rule, active = well fitted curve in the direction sought with a large enough effect; inconclusive = small, poorly fitted or top-dose-only effect, or another doubt; inactive = no such curve, though single readings can be large; an effect the other way counts as inactive or inconclusive. Potency is the fitted concentration of half-maximal effect.

SMILES	ELG1 genotoxic	NPC1 promoter act	FLuc modulator	SMN2 splice up	Rab9 promoter act
COc1ccc(-c2noc(-c3ccc(NC4CCCCC4)c([N+](=O)[O-])c3)n2)cc1	·	·	0%	·	·
O=C(Cc1ccccc1)c1nc2ccccc2s1	?	2.5µM*	11µM*	4µM*	2.8µM*
COc1ccccc1-c1cc(C(=O)N2CCCc3ccccc32)no1	9%	2%	?	4%	14%
CCC(COC)NC(=O)CCc1nnc(Cc2cccc(C(F)(F)F)c2)o1 (centres undefined)	14%	2%	?	·	25%
COc1cc(OC)c(C(=O)Nc2cccc3ccccc23)cc1OC	0%	10%	19µM*	·	1%
CN(c1ccccc1)S(=O)(=O)c1cccc(NC(=O)COc2ccccc2)c1	-10%	2%	·	·	-9%
Cn1cccc1-c1nc2ccc(NC(=O)c3ccco3)cc2[nH]1	8%	9%	17µM*	36%	27%
CCOc1ccccc1NC(=O)CSc1nnc2[nH]c(=O)cc(-c3ccccc3)n12	·	·	6µM*	·	·
CCN(CC)c1ccc(/C=C2/C(=O)ON=C2C)cc1	6%	-2%	12µM*	-2%	-3%
CC1CN(S(=O)(=O)c2ccc(-c3nc4ccccc4s3)cc2)CC(C)O1 (centres undefined)	5%	9%	0%	5%	6%
CCOC(=O)N1CCN(C(=O)c2ccc3c(c2)sc2nc(-c4ccccc4)cn23)CC1	1%	3.5µM*	21µM*	-32%	3.2µM*
CCCCN(C(=O)c1c(CC)noc1C)c1c(N)n(CCCC)c(=O)[nH]c1=O	-3%	0%	2%	·	-3%
Cn1cccc1-c1nc2ccc(NC(=O)c3ccc([N+](=O)[O-])cc3)cc2[nH]1	9%	-3%	-2%	12%	4%
COc1cc(/C=N\NC(=O)c2ccc(-c3ccccc3)cc2)cc(OC)c1O	4%	4%	9.5µM*	·	21%
O=C(Nc1ccc(C(=O)Oc2ccccc2)c(O)c1)c1ccco1	?	?	7.6µM*	?	2.2µM*
COc1cc(/C=N/NC(=O)c2ccccn2)ccc1OC(=O)c1ccccc1Br	-5%	?	4.8µM*	·	?
CCc1c(C)nc2cc(-c3ccc(Cl)cc3)[nH]n2c1=O	?	4µM*	8.5µM*	·	?
c1cncc(CNc2cccc(-c3nc4ccccc4[nH]3)c2)c1	?	2.8µM*	7.6µM*	0.89µM*	2.5µM*
Cc1nn2c(=O)cc(COC(=O)c3c(F)cccc3Cl)nc2s1	?	4µM*	?	·	4µM*
COc1ccc(N2CCN(C(=O)COC(=O)c3ccc(-n4nc(C)cc4C)cc3)CC2)cc1	-1%	0%	3%	·	-1%
COc1ccc(OCCSc2nc3ccccc3n2CCC(=O)O)cc1	0%	-6%	-19%	·	-3%
O=C(Nc1ccn(Cc2ccc(Cl)cc2)n1)c1ccccc1	?	?	11µM*	13µM*	3.5µM*
CN(C)S(=O)(=O)c1ccc(SCC(=O)Nc2ccc3c(c2)OCCO3)nc1	1%	11%	21µM*	·	-1%
COc1ccccc1C(=O)Nc1nnc(S(=O)(=O)N2CCCCCC2)s1	-1%	-2%	11µM*!	·	-1%
Cc1ccc2nc(/C(C#N)=C\c3ccc([N+](=O)[O-])o3)[nH]c2c1	1%	-36%	-15%	-97%	-28%
SMILES	ELG1 genotoxic	NPC1 promoter act	FLuc modulator	SMN2 splice up	Rab9 promoter act
N/C(=N\OC(=O)c1ccc(=O)n(Cc2ccccc2)c1)c1ccccn1	14%	0%	?	-5%	3%
Cc1ccc(C(=O)Nc2ccc(S(=O)(=O)N3CCCC3)cc2)cc1	3%	1%	?	·	13%
COc1cccc(C(=O)NCC(=O)OCc2ccc(F)cc2Cl)c1	1%	0%	17µM*	-2%	-7%
CCOc1ccc(/C(O)=C2\C(=O)C(=O)N(CCOCCO)C2c2ccccc2OC)cc1 (centres undefined)	1%	0%	0%	-4%	0%
Cc1ccc([N+](=O)[O-])cc1S(=O)(=O)Nc1ccc(-c2ccc(N3CCCC3)nn2)cc1	6%	11%	?	·	2%
CCOC(=O)c1cc(-c2ccc(OC)cc2)nn1Cc1ccccc1	·	·	7.6µM*	20%	·
O=C(CCNC(=O)c1ccccc1Cl)Nc1nc2ccc(F)cc2s1	11%	28%	?	·	25%
O=C(CSc1ncn(-c2ccccc2)n1)Nc1nc2c(s1)CCCC2	?	2%	-24%	?	-9%
Cn1ncc(Br)c1C(=O)OCC(=O)Nc1nc(-c2ccccc2)cs1	1%	22%	-6%	14µM*	-1%
Cc1ccc(Nc2ccc(C(=O)O)cc2N)cc1	?	?	5.4µM*	?	26%[1.84 µM]
CCOc1ncccc1C(=O)OCC(=O)c1cc(OC)c(OC)c(OC)c1	2%	-4%	-1%	·	-1%
COc1ccc(N(C)S(=O)(=O)c2ccc3c(c2)n(C)c(=O)c(=O)n3C)cc1	·	·	0%	-5%	·
O=C(COC(=O)/C=C/c1ccc2c(c1)OCO2)Nc1ccc(S(=O)(=O)N2CCCC2)cc1	0%	0%	0%	-9%	-3%
COc1cc(NC(=O)CC2C(=O)OCCN2Cc2ccccc2)cc(OC)c1 (centres undefined)	·	·	-4%	-1%	·
COc1ccc(COc2ccc3c(C)cc(=O)oc3c2)cc1	9.2µM*	2.2µM*	5.4µM*	·	?
Cc1nc2sc3c(=O)[nH]nnc3c2c(C)c1Br	-3%	-2%	?	·	12%
Cc1ccc(C(=O)N2CCc3cc(CNC(=O)c4ccccc4F)ccc32)cc1	·	·	19µM*	·	·
Cc1ccc(CSc2nc3cccnc3n2Cc2ccc(C(=O)NCCc3ccccc3)cc2)cc1	·	·	0.48µM*	·	·
CCOc1ccc(-c2nnc(-c3ccc(OC)cc3)o2)cc1	2%	10%	?	-6%	19%
Cn1cnnc1SCC(=O)Nc1ccc2nc(SCc3ccccc3Cl)sc2c1	5%	16%	17µM*	-13%	26%
C1CCC(C(C[C@@H]2CCCCN2)C2CCCCC2)CC1	·	·	·	-9%[20.6 µM]	·
CC(=O)Nc1ccc2c(c1)CCC2=O	0%	0%	-1%	13%	-1%
COc1ccc2c(c1)[N+](=O)C(/C(C)=N/NC(N)=S)=C(C)[N+]2=O	·	·	·	-1%[9.22 µM]	·
Cc1ccc2[nH]cc(C(c3ccccc3)c3cccs3)c2c1 (centres undefined)	·	·	-9%	-9%	·
Cc1cc(C)n(CC(=O)Nc2cc(F)ccc2F)c(=O)c1C#N	·	·	-6%	·	·
CC(=O)Nc1nc(COc2ccc3ccccc3c2)cs1	?	2.8µM*	12µM*	4%	6.3µM*
O=c1c2c(nc3cc(-c4cccc(Cl)c4)[nH]n13)CCC2	2.3µM*	2µM*	4.8µM*	8.9µM*	1.6µM*
O=C(O)C(=O)/C(=C\c1cccc(Cl)c1)c1ccc2ccccc2n1	?	4%	?	11µM*	0%
